Source: PubChem BioAssay AID504374 (National Center for Advancing Translational Sciences (NCATS), 2011)
In all, about 1,500 compounds went through this assay and about 100 (6.7%) were called active. A call without a number means that no potency is given here. About 7% were inconclusive and are not listed. Calls follow the shape of the dose curve; as a rule, active = well fitted inhibition curve with a large enough effect; inconclusive = small, poorly fitted or top-dose-only effect, or effect the other way; inactive = flat fitted curve, though single readings scatter. Many of the other results were omitted from the sample, so actives are more common in it than they were.

Molecular target: Runt-related transcription factor 1 (Homo sapiens) + Core-binding factor subunit beta (Homo sapiens) (UniProt Q01196+Q13951)
Sequence (Q01196 whole entry, looked up): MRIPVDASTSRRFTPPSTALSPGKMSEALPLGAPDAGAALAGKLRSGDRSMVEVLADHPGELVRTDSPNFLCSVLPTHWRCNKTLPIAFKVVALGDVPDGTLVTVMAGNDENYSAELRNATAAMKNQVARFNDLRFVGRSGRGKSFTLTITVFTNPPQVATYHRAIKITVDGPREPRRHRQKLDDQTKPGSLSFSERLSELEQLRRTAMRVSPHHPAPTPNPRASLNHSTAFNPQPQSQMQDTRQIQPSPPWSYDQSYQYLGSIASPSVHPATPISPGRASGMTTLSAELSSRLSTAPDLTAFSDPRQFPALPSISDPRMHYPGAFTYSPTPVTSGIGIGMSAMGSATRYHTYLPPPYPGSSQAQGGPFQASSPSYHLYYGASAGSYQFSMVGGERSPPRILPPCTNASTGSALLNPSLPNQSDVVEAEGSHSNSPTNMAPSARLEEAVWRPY
Sequence (Q13951 whole entry, looked up): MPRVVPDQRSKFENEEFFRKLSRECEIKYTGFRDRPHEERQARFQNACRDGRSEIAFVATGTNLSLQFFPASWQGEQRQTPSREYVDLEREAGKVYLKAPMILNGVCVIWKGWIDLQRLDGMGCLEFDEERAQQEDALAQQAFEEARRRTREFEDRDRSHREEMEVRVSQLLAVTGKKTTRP
Assay: qHTS Assay for Compounds Blocking the Interaction Between CBF-beta and RUNX1 for the Treatment of Acute Myeloid Leukemia: Hit Validation; also: nearly all actives have a fitted effect of over 60% in size
Settings: AlphaScreen CBFb-His/RUNX1-biotin binding; series mostly up to 59.8 µM
Source text: NIH Chemical Genomics Center [NCGC]
NIH Molecular Libraries Probe Production centers Network [MLPCN]
Assay Submitter (PI): Paul Liu
Core Binding Factor (CBF) abnormalities are associated with 20-25% of all acute myeloid leukemias (AML), of which 5-10% are further sub classified as acute myelomonocytic leukemia with eosinophilia, also known as M4Eo in the FAB classification scheme. This subtype of leukemia is usually associated with chromosome 16 inversion (p13:q22). Chromosome 16 inversion results in formation of the fusion oncogene CBFB-MYH11, which encodes the fusion protein CBF-beta-SMMHC.
It has been hypothesized that the interference of CBF-beta and RUNX1 binding could have therapeutic implications for patients with CBF mediated leukemias. We developed a CBF-beta and RUNX1 binding assay in AlphaScreenTM format and optimized it for high throughput screening to search for inhibitors. The goal of this project is to screen MLPCN's compound collection (MLSMR) for identifying the inhibitors of the interaction between CBF-beta and RUNX1 proteins as research probes. If these probes work well in the animal models, the ultimate goal of this project is to development a new drug treatment for this disease.
This assay can not be used to assess how apparent inhibitors interfere with protein binding, and whether inhibitors specifically bind to either protein. Disruption of this protein-protein interaction, through any mechanism, is the intended target activity.
The present data set was run to confirm the activity of hits from the primary screen.
NCGC Assay Protocol Summary:
Step, Parameter, Description
(1) Reagent, 3 uL CBFb-His/RUNX1-biotin mix incubated together for 20 minutes at room temperature (30 nM each)
(2) Compound or control, 23 nL compound stock solution
(3) Incubation, 15 minutes at Room temperature
(4) Reagent, 1 uL 50 ng each of beads (Nickel beads and streptavidin beads)
(5) Incubation, 90 minutes at Room temperature
(6) Detection, Excitation=365 nm Emission=440 nm, Envision reader in AlphaScreenTM mode
Keywords: MLSMR, MLPCN, NIH Roadmap, qHTS, NCGC, Core binding factor, CBF, CBF-beta, Acute myeloid leukemia
Potency is read from the fitted curve at half-maximal effect.

| Compound | Potency |
| --- | --- |
| COc1ccc(/C=N/NC(=O)c2ccco2)cc1OCc1ccccc1 | inactive |
| O=C(O)c1ccc(/C=N\Nc2ccc(S(=O)(=O)N3CCOCC3)cc2[N+](=O)[O-])cc1 | inactive |
| NNC(=O)c1ccc(COc2ccc([N+](=O)[O-])cc2)o1 | inactive |
| CCOc1ccc(/C=C2\CCc3ccccc3C2=O)cc1 | inactive |
| O=C(O)c1ccccc1N/N=C/c1cc(Br)cc(Br)c1O | inactive |
| CC(C)(C)c1ccc(CCC2OCC(C[N+]3(C)CCOCC3)O2)cc1 (stereo unspecified) | inactive |
| Nc1nc(-c2ccccc2)c(N=Nc2cccc3ccccc23)s1 | 1.94 µM (active) |
| COc1cc(/C=N/n2c(-c3ccccc3)n[nH]c2=S)cc(OC)c1O | inactive |
| O=C(Oc1ccc2c(c1)O/C(=C\c1ccncc1)C2=O)c1cccs1 | inactive |
| C/C(O)=C(\C#N)P(=O)(c1ccccc1)c1ccccc1 | inactive |
| CCOC(=O)C(=CNNc1c(C)csc1C(=O)OC)C(=O)OCC | inactive |
| COc1ccc(/C=N/NC(=O)c2ccc3nc[nH]c3c2)cc1OC | inactive |
| Fc1ccccc1/C=N/n1c(-c2cccnc2)n[nH]c1=S | inactive |
| Cn1c(=O)c2c(Nc3ccc(F)cc3)cc(=O)n(-c3ccccc3)c2n(C)c1=O | inactive |
| CCOP(=O)(c1ccc(N(C)C)cc1)C(O)c1cccnc1 (stereo unspecified) | inactive |
| CC(=O)Nc1ccc(S(=O)(=O)Nc2ccc(C(=O)NCC(=O)O)cc2)cc1 | inactive |
| Nc1nc(-c2ccccc2)c(N=Nc2ccccc2Cl)s1 | 4.34 µM (active) |
| COc1cc(C2C(C#N)=C(N)OC3=C2C(=O)CC(C)(C)C3)ccc1OCCN1CCOCC1 (stereo unspecified) | inactive |
| CCOC(=O)CSc1nnc(Cn2nnc3ccccc32)n1-c1ccc(F)cc1 | inactive |

| Compound | Potency |
| --- | --- |
| N#Cc1ccc(S(=O)(=O)N2CCCN(c3ccc(C(F)(F)F)cn3)CC2)cc1 | inactive |
| Cc1cccc(C)c1NC(=S)N1CCOCC1 | inactive |
| COc1ccc(CCn2cnc3c([nH]c4ccccc43)c2=O)cc1 | inactive |
| O=C(O)c1cc(O)c2c(c1)[C@H]([C@H]1c3cc(C(=O)O)cc(O)c3C(=O)c3c(O[C@@H]4OC(CO)C(O)C(O)C4O)cccc31)c1cccc(O[C@@H]3OC(CO)C(O)C(O)C3O)c1C2=O (stereo partly specified) | 0.562 µM (active) |
| Cc1ccc(C[n+]2cc(-c3ccc(Cl)cc3)n3c2CCC3)cc1 | inactive |
| O=C(O)c1ccccc1C1Nc2ccccc2C(=O)N1CCCN1CCOCC1 (stereo unspecified) | inactive |
| CCOc1cc(/C=N/n2c(C)nnc2C)ccc1O | inactive |
| COC(=O)[C@H](CC(C)C)NC(=O)N1CCCCC1C (stereo partly specified) | inactive |
| CCCC(=O)c1cc(O)c(O)cc1O | 4.47 µM (active) |
| O=C(NNC(=S)NC1CC2C=CC1C2)c1ccncc1 (stereo unspecified) | inactive |
| O=C(NC(=S)Nc1ccccc1N1CCCC1)c1ccco1 | inactive |
| O=C(c1ccc(Cn2cc(Cl)c([N+](=O)[O-])n2)cc1)N1CCN(Cc2ccccc2)CC1 | inactive |
| CCOC(=O)c1c2c([nH]c(=S)c1C#N)CCCC2 | inactive |
| CC(C)(C)c1csc(Sc2ccc([N+](=O)[O-])cn2)n1 | inactive |
| O=C(O[C@@H]1OC2COC(=O)c3cc(O)c(O)c(O)c3-c3c(cc(O)c(O)c3O)C(=O)O[C@@H]([C@H]1O)[C@@H]2O)c1cc(O)c(O)c(O)c1 | 0.224 µM (active) |
| O=C(N/N=C/c1ccncc1)c1cnccn1 | inactive |
| O=C(N/N=C/c1ccccc1[N+](=O)[O-])c1cnccn1 | inactive |
| Cc1ccc(Cn2nc(C)cc2C(=O)Nc2ccc(Cl)cc2)cc1 | inactive |
| Oc1cccc(O)c1O | 3.97 µM (active) |

| Compound | Potency |
| --- | --- |
| CC(C)c1nc(C#N)c(NN)o1 | inactive |
| Cc1cc(O)c(C=O)c2c1C(=O)Oc1c(COC(=O)/C=C/C(=O)O)c(O)c(C(=O)O)c(C)c1O2 | 11.2 µM (active) |
| Nc1ncccc1OCc1ccc(Cl)c(Cl)c1 | inactive |
| Cc1c(C(=O)/C=C/N(C)C)nnn1-c1ccc(Cl)c(Cl)c1 | inactive |
| CCC1(CC)Nc2ccccc2C(=O)N1c1ccc(OC)cc1 | inactive |
| O=C(OCC1OC(OC(=O)c2cc(O)c(O)c(OC(=O)c3cc(O)c(O)c(O)c3)c2)[C@@H](OC(=O)c2cc(O)c(O)c(OC(=O)c3cc(O)c(O)c(O)c3)c2)C(OC(=O)c2cc(O)c(O)c(OC(=O)c3cc(O)c(O)c(O)c3)c2)C1OC(=O)c1cc(O)c(O)c(OC(=O)c2cc(O)c(O)c(O)c2)c1)c1cc(O)c(O)c(OC(=O)c2cc(O)c(O)c(O)c2)c1 (stereo partly specified) | 0.398 µM (active) |
| Nn1c(SCC(=O)Nc2ccc(S(N)(=O)=O)cc2)nnc1C(F)(F)F | inactive |
| OCc1ncc(-c2ccccc2)s1 | inactive |
| O=c1[nH]cc(I)cc1I | 17.3 µM (active) |
| Cc1c(Cl)cccc1NC(=S)N(CCN(C)C)C(C)c1ccccn1 (stereo unspecified) | 4.34 µM (active) |
| CC(C)(C)OC(=O)N1CCC[C@H]1c1nnc(SCc2ccccc2)o1 | inactive |
| O=c1[nH]nc(N2CCOCC2)c(=O)[nH]1 | inactive |
| Cc1ccc(/C=N/N2CCN(c3ccccn3)CC2)o1 | inactive |
| COc1ccc(/C=N/OC(=O)c2ccc(Cl)cc2)c(Cl)c1OC | inactive |
| CCOC(=O)c1nn(-c2ccc([N+](=O)[O-])cc2)cc1O | inactive |
| CCN(CC)c1ccc(/C=N/NC(=O)c2ccco2)c(O)c1 | 31.6 µM (active) |
| Cc1nn(-c2ccccc2)c(NC(=O)c2cccs2)c(-c2ccccc2Cl)c1=O | inactive |
| Cc1nc(C)c(-c2ccnc(/N=C/NO)n2)s1 | inactive |
